Assay [1] can be described thus: NCI Yeast Anticancer Drug Screen. Data for the rad50 strain (AID 155).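 Note: 0% = growth of vehicle-only cultures of the same strain.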 To be noted: S. cerevisiae rad50 strain growth inhibition, hits give high values; at 50.0 µM unless noted. In a few lines:
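Inhibition values express reduced yeast growth in compound-treated cultures relative to vehicle-treated controls.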

Assay [2] is described as follows: NCI Yeast Anticancer Drug Screen. Data for the mec2-1 strain (AID 157). The settings on record: S. cerevisiae mec2-1 strain, hits give high values; at 50.0 µM unless noted. In outline: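 Vehicle-treated cultures served as reference for growth inhibition of compound-exposed mec2-1 yeast.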
Assay [3] can be described thus: NCI Yeast Anticancer Drug Screen. Data for the sgs1 mgt1 strain (AID 161).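 Note: 0% = growth of cultures given vehicle only.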 The settings on record: S. cerevisiae sgs1 mgt1 strain, hits give high values; at 50.0 µM unless noted. In a few lines:
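Read-out: growth inhibition vs vehicle controls. Cells: mutant yeast strain deficient in DNA damage repair.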

The nature of assay [4]: NCI Yeast Anticancer Drug Screen. Data for the cln2 rad14 strain (AID 165).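 Note: 0% = growth equal to vehicle treated cultures.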 To be noted: S. cerevisiae cln2 rad14 strain, hits give high values; at 50.0 µM unless noted. In a few lines: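 Each compound was tested on cln2 rad14 yeast. Inhibition of growth was calculated against vehicle-exposed controls.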
Assay [5] can be described thus: NCI Yeast Anticancer Drug Screen. Data for the bub3 strain (AID 167). The settings on record: S. cerevisiae bub3 mutant strain, hits give high values; at 50.0 µM unless noted. In a few lines: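 Steps: expose the mutant yeast strain to compound; grow alongside vehicle-treated cultures; measure growth; express inhibition against the vehicle cultures.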
Assay [6] is described as follows: NCI Yeast Anticancer Drug Screen. Data for the mlh1 rad18 strain (AID 175). To be noted: S. cerevisiae mlh1 rad18 strain growth inhibition, hits give high values; at 50.0 µM unless noted. In a few lines: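 Vehicle-treated cultures served as the reference for growth inhibition in a yeast strain carrying DNA damage repair alterations exposed to each compound.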

Structures are written as SMILES. “And” between values parts separate entries of the source, which are not always exact repeats. Equal values may be shown once. The panel holds about 79,000 compounds, 15% with a hit somewhere; the sample as a whole holds those more often. Values without a mark were called inactive. The source made the active and inactive calls. Cut-off read from the data, not from the text of the source: active = growth inhibition above about 70%; inactive = the rest.

For `CC(C)OC(=O)c1ccc(CCC2=CC(=O)C(Br)=CC2=O)cc1`, the growth inhibition in assay [1] is 50.7%; in assay [2], 62.4%; in assay [3] it was 65.5%; in assay [4], 56%; in assay [5], 51%; in assay [6], 90% (active).
Regarding `O=S(=O)(O)c1cc(Nc2ccnc3ccccc23)c2c(S(=O)(=O)O)cc(S(=O)(=O)O)cc2c1`, the growth inhibition was 15.1% in assay [1]; 24.3% in assay [2]; 4.25% in assay [3]; 12.2% in assay [4]; 10.2% in assay [5]; 19.8% in assay [6].
For `O=C(/C=C/c1ccc(OCc2ccccc2)cc1)c1cccc([N+](=O)[O-])c1`, the growth inhibition is 4.7% in assay [1]; 6.35% in assay [2]; -5.85% in assay [3]; 9.15% in assay [4]; -0.05% in assay [5]; 12.2% in assay [6].
For the compound `CCOC(=O)/C(C#N)=C/c1cccc([N+](=O)[O-])c1`, the growth inhibition in assay [1] was 4.9%; in assay [2], 4.8%; in assay [3] it was 7.05%; in assay [4], -11.6%; in assay [5], 34.1%; in assay [6] it was 31.2%.
`CC/C=N\N1C(N)=C(C#N)C(C#N)(C#N)C1CC` (stereo unspecified): the growth inhibition in assay [1] was 6.05%; in assay [2], 10.2%; in assay [3], -18.9%; in assay [4] it was 4.75%; in assay [5] it was -12.8%; in assay [6] it was -27.9%.
Take `CN1C(=O)N(C)C2(O)c3ccccc3C(=O)C12O` (stereo unspecified): the growth inhibition is 14.6% in assay [1]; 2.9% in assay [2]; 18.9% in assay [3]; 15% in assay [4]; 19.8% in assay [5]; 38.9% in assay [6].
As to `CCCCCCCCSC(=N)N`, the growth inhibition in assay [1] was 23.9%; in assay [2], -14.1%; in assay [3], 1.95%; in assay [4] it was 18.1%; in assay [5], 36.1%; in assay [6] it was 10.7%.
Take `C=CCCCCCCCCCCCCCCCC`: the growth inhibition in assay [1] was -24%; in assay [2] it was -49%; in assay [3] it was -23.1%; in assay [4] it was -13.2%; in assay [5] it was -27.6%; in assay [6], -9.2%.
As for `CC/C(CC(=O)CCC(=O)Nc1ccc(C)c(C)c1)=N\NC(=O)c1cc2ccccc2cc1O`, the growth inhibition is 45.2% in assay [1]; 22.9% in assay [2]; -13.4% in assay [3]; -5.2% in assay [4]; 44.6% in assay [5]; 34.4% in assay [6].
Regarding `CCOC(=O)C(NC(C)=O)(Nc1ccc(S(N)(=O)=O)cc1)C(F)(F)F` (stereo unspecified), the growth inhibition is -16.2% in assay [1]; 1.55% in assay [2]; 3.95% in assay [3]; 27.6% in assay [4]; 7.7% in assay [5]; -28.9% in assay [6].
In the case of `O=C(O)c1ccc(NCC(O)COc2ccc([N+](=O)[O-])cc2)cc1` (stereo unspecified), the growth inhibition in assay [1] was -6.7%; in assay [2], 4.85%; in assay [3], -2.8%; in assay [4], 5.4%; in assay [5] it was -3.55%; in assay [6], 0.25%.
With `COc1ccc(Cl)c2c(=O)c3ccccc3[nH]c12`, the growth inhibition is -3.45% in assay [1]; 7.65% in assay [2]; 2.5% in assay [3]; -35.1% in assay [4]; -12.3% in assay [5]; 12.8% in assay [6].
In the case of `Nc1ncnc2c1nc(Cl)n2C1OC2COP(=O)(O)OC2C1O` (stereo unspecified), the growth inhibition is -15.9% and -13.3% in assay [1]; -8.05% and 3.45% in assay [2]; -20.7% and -0.55% in assay [3]; -9.25% and -40.8% in assay [4]; -27.1% and -41.8% in assay [5]; -13.8% and -10.6% in assay [6].
As for `Cc1ccc(S(=O)(=O)C2OC(CO)C(O)C(O)C2O)cc1` (stereo unspecified), the growth inhibition in assay [1] is -11.5%; in assay [2], -16.6%; in assay [3], -5.55%; in assay [4], -21.1%; in assay [5], 14.9%; in assay [6] it was -6.25%.
Consider `CC(O)C(=O)N(CCO)c1ccccc1` (stereo unspecified), for which the growth inhibition was 13.4% in assay [1]; 1.2% in assay [2]; -5.5% in assay [3]; 3.25% in assay [4]; 2.2% in assay [5]; -21.4% in assay [6].
In the case of `c1ccc2c3c([nH]c2c1)CCCC3`, the growth inhibition was -1.6% in assay [1]; 1.2% in assay [2]; -10.2% in assay [3]; -31.4% in assay [4]; 11.5% in assay [5]; -1.25% in assay [6].
For the compound `NC(=O)c1cncn1C1OCC(O)C(O)C1O` (stereo unspecified), the growth inhibition in assay [1] is 10.2%; in assay [2] it was 6.4%; in assay [3] it was 3.85%; in assay [4] it was -6.8%; in assay [5] it was 3.1%; in assay [6], -20.2%.
As for `CN=c1ss/c(=N\C(=S)N(C)C)n1C1CCCCC1`, the growth inhibition in assay [1] was -9.6%; in assay [2] it was -0.55%; in assay [3], 14%; in assay [4], 13.1%; in assay [5], 0%; in assay [6], 21.2%.
Turning to `O=C1CCC2OC(=O)C3CCCC1C23` (stereo unspecified), the growth inhibition in assay [1] was -6.05%; in assay [2] it was -1.85%; in assay [3], -19%; in assay [4], 0.1%; in assay [5] it was -2.65%; in assay [6] it was -14.2%.
As for `CCOP(=O)(OCC)/C(=C\n1c(=S)[nH]c2cc(C)ccc21)C(=O)OC`, the growth inhibition was -34.1% in assay [1]; -27.7% in assay [2]; 13.3% in assay [3]; -4.4% in assay [4]; -2.5% in assay [5]; 31.3% in assay [6].
Take `CC(C)CCCC(C)C1CCC2C3CC(C(=O)O)C(C)(CCC(=O)O)C3CCC12C` (stereo unspecified): the growth inhibition in assay [1] is 44%; in assay [2], 36%; in assay [3], 43.9%; in assay [4], 30%; in assay [5], 4%; in assay [6] it was 41.7%.

The values above are taken from PubChem BioAssay (NCI).
